Compound activity as filed in PubChem.
Rows were chosen to be rich in hits. Some 2.2% of all compounds tested hit in one or more screens of this group.
BaF3 tox: parental Ba/F3 viability inhibition as JAK2V617F counter-screen; inhibition, % at 5.6 µM; CellTiter-Glo ATP luminescence; hit rate 1.1% among 220,000;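 active = inhibition above a per-campaign cutoff, the mean inhibition of all tested compounds plus 3 SD, cut at about 27% in these data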;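 note: 0% = DMSO wells and 100% = JAK Inhibitor I control wells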
Ba/F3 V617F tox: reduce viability of Ba/F3 cells dependent on JAK2V617F | hit rate 1.1% among 220,000 | AID 1446 | inhibition, % at 5.6 µM | Ba/F3 EpoR-JAK2V617F viability, ATP luminescence;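 active = inhibition above the campaign mean plus 3 SD over all tested compounds, cut at about 24% in these data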;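 note: cytokine-independent growth of Ba/F3 cells driven by EpoR plus mutant JAK2; 0% = DMSO-treated cells and 100% = JAK inhibitor I control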
IEC-6 cytotox: IEC-6 cytotoxicity, counter-screen for KLF5 inhibitors; luminescence viability; inhibition, % at 5 µM; hit rate 0.78% among 290,000; in the data active = inhibition above about 22%;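 note: 0% = plate median of test compound wells and 100% = cytotoxic reference compound wells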
aSyn UTR inh: 5' untranslated region of α-synuclein, MLPCN primary screen. hit rate 0.82% among 300,000. inhibition, % (tested at 7.5 µM). alpha-synuclein 5'UTR reporter, inhibitor activity; in the data active = inhibition above about 60%; inconclusive = no clear call, values can overlap the other calls;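 note: H4 neuroglioblastoma cells stably carrying SNCA 5'UTR luciferase fusion; 0% = DMSO wells and 100% = positive control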
KLF5 inhibitor: suppresses KLF5 promoter-driven expression; DLD-1 KLF5 promoter-luciferase reporter, luminescence; inhibition, % at 5 µM; hit rate 0.23% among 290,000; AID 1700;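 active = inhibition above a per-plate limit of that plate's mean compound inhibition plus 3 SD, cut at about 60% in these data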;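 note: 0% = DMSO wells and 100% = LY294002 at 200 µM; higher means less KLF5 promoter-driven luciferase light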
APP 5UTR inh: APP translation inhibition | SH-SY5Y APP 5'UTR-luciferase reporter, luminescence | inhibition, % at 2 µM | hit rate 0.82% among 190,000;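 active = inhibition above a set limit, derived from the sample mean plus 3 SD, cut at about 45% in these data; inconclusive = one replicate passes the limit while the other fails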
Starred values were filed as active, the others as inactive; ? = inconclusive; / = not tested or not shown.

SMILES | BaF3 tox | Ba/F3 V617F tox | IEC-6 cytotox | aSyn UTR inh | KLF5 inhibitor | APP 5UTR inh
Cc1cccc(Cn2cc(C=O)c3ccccc32)c1 | / | / | 3 | 68* | -15 | /
COCCNCCOc1ccc(C(C)(C)c2ccccc2)cc1 | 1 | -1 | 2 | -11 | -8 | -10
COC(=O)c1nc(-c2ccc3c(n2)C(=O)C(N)=C(OC)C3=O)c(N)c(-c2ccc(OC)c(OC)c2O)c1C | 9 | 9 | 8 | 97* | -5 | /
CS(=O)(=O)N1CCN(C(=N)N[N+](=O)[O-])CC1 | 5 | 0 | -1 | 7 | -1 | -17
CCCc1cc(=O)oc2cc(OCC(=O)N3CCC(C(=O)O)(c4ccccc4)CC3)ccc12 | / | / | -10 | 15 | -9 | /
CCOc1ccc(-c2cc(C)[n+](CCO)c(-c3ccc(OCC)cc3)c2)cc1 | 72* | 57* | -1 | 19 | -16 | -5
C=CCSc1nc2c(c(-c3ccsc3)c1C#N)CN(C)CC2 | 1 | 0 | -2 | 24 | -12 | /
O=c1[nH]c(Cl)ccc1CN1CCOCC1 | / | / | / | 11 | / | /
CC(=O)Nc1ccc(OC(=O)N2CCCCC2)cc1 | 1 | -4 | 1 | 69* | -3 | -2
CCCCCCCSc1cc(OC)c(CCNC)cc1OC | 8 | 2 | -1 | 121* | -37 | -2
COC1CC(OC2CCC3(C)C(CCC4C3CCC3(C)C(C5=CC(=O)OC5)C(OC(C)=O)CC43O)C2)OC(C)C1OC1OC(COC2OC(CO)C(O)C(O)C2O)C(O)C(O)C1O (configuration not stated) | / | / | / | 115* | / | /
C=CCn1c(O)c(C(C)=NCCN2CCN(C(=S)NC)CC2)c(=O)[nH]c1=O | -4 | -1 | -4 | -7 | -11 | /
CCn1c(NN=O)nc2ccccc21 | 7 | 3 | 3 | 74* | -15 | 44
COc1ccc(-[n+]2c(-c3ccccc3)cc(-c3ccccc3)cc2-c2ccccc2)cc1 | / | / | / | 81* | / | /
CCOc1ccc(-c2cc(C)[n+](CCc3ccc(OC)c(OC)c3)c(-c3ccc(OCC)cc3)c2)cc1 | / | / | 3 | 44 | 34 | /
CC(=O)c1cn(Cc2ccccc2C#N)c2ccccc12 | 67* | 46* | 16 | -9 | -11 | -4
CCC[N+]12CCC(CC1)C(=C(c1ccccc1)c1ccccc1)C2 | 36* | 18 | -6 | 6 | -7 | 18
CCCCCSc1cc(OC)c(CCNC)cc1OC | 7 | 3 | 5 | -34 | -12 | 2
CC(=O)OC(C)(C)/C=C/C(=O)[C@](C)(O)[C@H]1[C@H](O)C[C@@]2(C)[C@@H]3CC=C4[C@H](C[C@H](O)C(=O)C4(C)C)[C@]3(C)C(=O)C[C@]12C | 88* | 101* | 98* | / | 83* | 90*
Clc1ccc(C[n+]2c(-c3ccccc3)cc(-c3ccccc3)cc2-c2ccccc2)cc1 | / | / | / | 59 | / | /
O=[N+]([O-])c1ccc2nc(N3CCNCC3)ccc2c1 | / | / | / | -28 | / | /
CC(=O)OC1CC[C@]2(C#N)[C@H]3CC[C@]4(C)[C@H](C5C=CC(=O)O5)CCC4(O)C3CCC2(O)C1 (some centres not stated) | / | / | -6 | 85* | -30 | /
O=[N+]([O-])c1ccccc1-c1cc(-c2ccccc2)cc(-c2ccccc2)[n+]1Cc1ccccc1Cl | / | / | / | 64* | / | /
CP(C)(=O)CCC(=O)O | 36* | 11 | -7 | 4 | 8 | -2
CC(Cc1ccccc1)N1C(=O)c2ccccc2C1=O (configuration not stated) | / | / | 9 | -27 | -35 | /
SMILES | BaF3 tox | Ba/F3 V617F tox | IEC-6 cytotox | aSyn UTR inh | KLF5 inhibitor | APP 5UTR inh
CC12CC[C@H]3[C@@H](CCC4(O)C[C@H](O)CCC34/C=N/NC(=O)c3ccccc3F)C1(O)CCC2C1=CC(=O)OC1 (some centres not stated) | 3 | -2 | -1 | 64* | 1 | /
CN(C)c1ccc(/C=C/C=C/c2sc3ccccc3[n+]2C)cc1 | 79* | 99* | 18 | ? | 5 | /
CC[n+]1c(/C=C/N(C)c2ccccc2)sc2ccc(Cl)cc21 | 72* | 80* | 16 | -12 | -7 | 13
CC(C(=O)c1c[nH]c2ccccc12)N1CCc2ccccc2C1 (configuration not stated) | 43* | 26* | 2 | -6 | -4 | -4
O=Cc1cn(Cc2cccc([N+](=O)[O-])c2)c2ccccc12 | 1 | 0 | 3 | 94* | 1 | 12
CN(C)c1ccc(C(=O)N/N=C/C23CC[C@@H](O)CC2(O)CC[C@@H]2[C@@H]3CCC3(C)C(C4=CC(=O)OC4)CCC23O)cc1 (some centres not stated) | -2 | 2 | -4 | 95* | -43 | /
Cc1ccc(C)c(OCc2cc(C(=O)N3C[C@H]4C[C@@H](C3)c3cccc(=O)n3C4)no2)c1 | / | / | -7 | 2 | -21 | /
CCC(=NCCc1c[nH]c2ccccc12)c1c(O)n(C)c(=O)n(C)c1=O | 7 | 0 | 3 | 6 | -6 | -12
COC1=CC=C2[C@H]3Cc4ccc(OC)c5c4[C@@]2(CCN3C)[C@H]1O5 | / | / | -2 | -3 | -49 | /
CC(=O)Nc1ccccc1C(=O)OCc1ccccc1F | -1 | 5 | 5 | -60 | -123 | -3
C#C[C@@]1(O)CCC2C3CCC4=C/C(=N/OCC(=O)NC(C(=O)NC(CC(C)C)C(=O)O)C(C)C)CC[C@]4(C)C3CC[C@@]21C (some centres not stated) | / | / | 2 | -23 | -6 | /
CC(=O)O[C@@]12CO[C@@H]1C[C@H](O)[C@@]1(C)C(=O)[C@H](O)C3=C(C)[C@@H](O)C[C@@](O)([C@@H](OC(=O)c4ccccc4)C12)C3(C)C (some centres not stated) | / | / | 6 | 30 | -9 | /
O=c1[nH]c(=O)n(-c2ccccc2)c(O)c1/C=C1/C(c2ccccc2)=Nc2ccccc21 | 68* | 80* | 55* | -60 | 32 | 68*
c1ccc2c(CN3CCCCCCC3)c[nH]c2c1 | 38* | 49* | -3 | 12 | -5 | 0
CCCCCCC(=O)c1c(O)n(-c2ccc(OC)cc2)c(=O)[nH]c1=O (tested in a mixture with another compound) | 0 | -2 | -4 | -5 | -7 | /
C[C@@H]1CC[C@H]2[C@@H](C)C(=O)O[C@@H]3O[C@@]4(C)CC[C@@H]1[C@]32OO4 | / | / | 4 | -3 | 12 | /
O=C1CN=C(c2ccccc2)c2c(sc3c2CCCC3)N1 | / | / | 5 | 8 | -21 | /
COc1ccc(C(=O)N/N=C/C23CC[C@@H](O)CC2(O)CC[C@@H]2[C@@H]3CCC3(C)C(C4=CC(=O)OC4)CCC23O)cc1 (some centres not stated) | 3 | -1 | -8 | 89* | -23 | /
CCC1(OC(=O)CN)C(=O)OCc2c1cc1n(c2=O)Cc2cc3ccccc3nc2-1 (configuration not stated) | 96* | 99* | 96* | 103* | 104* | /
Nc1ncnc2c1ccn2[C@@H]1O[C@H](CO)[C@@H](O)[C@H]1O | / | / | / | 107* | / | /
CCS(=O)(=O)NCc1nnc2n1-c1ccc(Br)cc1C(c1ccccc1Cl)=NC2 | / | / | / | 8 | / | /
c1cncc(CNCCc2ccc3c(c2)OCO3)c1 | / | / | -4 | -10 | -5 | /
CCN1C(=O)/C(=C/c2ccc(N(CC)CC)cc2OC)C(=O)NC1=S | 6 | 2 | 4 | -2 | -28 | -8
